PHOSPHO1 block: PHOSPHO1 (human) inhibition | inhibition, % at 13.3 µM | hit rate 1.1% among 290,000 | recombinant PHOSPHO1, absorbance phosphatase assay; in the data active means inhibition above about 60%
HDAC3 inh: inhibitors of human histone deacetylase 3 | recombinant HDAC3, fluorogenic peptide/trypsin coupled, fluorescence | O15379 | inhibition, % at 8.3 µM | hit rate 0.15% among 320,000; in the data active means inhibition above about 26%, passing the limit was not always enough; inconclusive means no clear call, values can overlap the other calls
G6PDH counter: L. mesenteroides G6PDH inhibition counter-screen | Purified L. mesenteroides G6PDH, diaphorase/resazurin coupled fluorescence, 45 min | inhibition, % at 5 µM | hit rate 0.12% among 200,000 | AID 1020; in the data active means inhibition above about 50%
p97 ATPase inh: blocks human p97 ATPase activity | hit rate 0.42% among 220,000 | inhibition, % at 8 µM | P55072 | recombinant p97 ATPase, Kinase-Glo ATP luminescence, 3 h; in the data active means inhibition above about 15%;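 further: 0% = DMSO vehicle and 100% = wells lacking enzyme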
Target sequence (P55072 whole entry, looked up): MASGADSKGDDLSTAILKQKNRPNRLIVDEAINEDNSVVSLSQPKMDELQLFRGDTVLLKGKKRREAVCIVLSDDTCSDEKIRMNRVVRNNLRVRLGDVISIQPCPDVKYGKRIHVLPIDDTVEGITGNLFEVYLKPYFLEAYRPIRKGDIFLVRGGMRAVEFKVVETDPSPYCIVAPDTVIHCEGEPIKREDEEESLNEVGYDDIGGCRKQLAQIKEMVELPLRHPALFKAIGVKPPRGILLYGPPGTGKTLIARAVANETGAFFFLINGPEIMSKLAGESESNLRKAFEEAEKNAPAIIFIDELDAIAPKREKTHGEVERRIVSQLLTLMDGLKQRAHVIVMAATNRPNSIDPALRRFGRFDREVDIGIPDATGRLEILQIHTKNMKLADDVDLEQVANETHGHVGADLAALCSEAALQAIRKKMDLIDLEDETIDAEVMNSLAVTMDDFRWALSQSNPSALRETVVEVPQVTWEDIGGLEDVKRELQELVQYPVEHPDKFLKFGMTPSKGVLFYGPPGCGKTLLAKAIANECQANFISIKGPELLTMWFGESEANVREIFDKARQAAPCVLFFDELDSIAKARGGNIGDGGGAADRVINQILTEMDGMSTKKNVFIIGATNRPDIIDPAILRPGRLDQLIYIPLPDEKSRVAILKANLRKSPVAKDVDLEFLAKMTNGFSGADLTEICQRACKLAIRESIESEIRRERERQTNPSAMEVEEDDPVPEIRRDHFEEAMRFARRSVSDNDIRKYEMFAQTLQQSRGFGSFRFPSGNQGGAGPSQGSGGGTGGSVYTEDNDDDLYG
SUMO HTRF inh: blocks human SUMOylation mediated by UBC9 | P63279 | HTRF SUMOylation assay, SAE1/SAE2 + UBC9, in vitro | inhibition, % at 35 µM | hit rate 0.36% among 290,000 | AID 2006; in the data active means inhibition above about 50%, passing the limit was not always enough; inconclusive means no clear call, values can overlap the other calls
PfM18AAP inh-1: PfM18AAP enzyme inhibition. recombinant PfM18AAP, H-Glu-NHMec fluorogenic cleavage. hit rate 1.2% among 290,000. AID 1822. inhibition, % at 7.35 µM;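 active means inhibition above the campaign mean inhibition over all tested compounds plus 3 SD, cut at about 28% in these data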;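 further: 0% = plate median of test compound wells and 100% = 2 mM ZnCl2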
PfM18AAP inh-2: confirmation of Plasmodium falciparum M18 aspartyl aminopeptidase inhibitors | inhibition, % at 7.35 µM | AID 2170 | recombinant PfM18AAP, H-Glu-NHMec fluorogenic cleavage | shares compounds with PfM18AAP inh-1 | hit rate 28% among 2,400;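 active means mean inhibition over replicate wells above the hit cutoff set for the earlier primary screen, cut at about 29% in these data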;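 further: 0% = median of test compound wells and 100% = 2 mM ZnCl2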
CTSL1 confirm: counter-screen for PFM18AAP inhibitors: confirmation of human cathepsin L inhibitors; shares compounds with PfM18AAP inh-1; purified cathepsin L1, Z-Leu-Arg-MCA fluorescence; inhibition, % at 5.96 µM; 2,400 tested, under 10 active;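 active means average inhibition across replicates above the hit cutoff set in the earlier primary screen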;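 further: 0% = median of test compound wells and 100% = Z-Phe-Ala-diazomethylketone 1 µM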
* = called active by the depositor; ? = inconclusive; . = not tested or not shown. The list is not random: actives were taken first. Their share in the collection is about 2.5%.

SMILES	PHOSPHO1 block	HDAC3 inh	G6PDH counter	p97 ATPase inh	SUMO HTRF inh	PfM18AAP inh-1	PfM18AAP inh-2	CTSL1 confirm
O=C(Nc1ccccc1NC(=O)c1ccccc1Cl)c1ccccc1Cl	36	8	.	.	0	1	.	.
c1ccc(-n2ncc3cccnc32)cc1	-1	0	.	2	20	-6	.	.
CCOc1ccc2c(c1)-c1c(ssc1=S)C(C)(C)N2C	70*	?	12	-4	-12	33*	-25	-2
O=C(CP(=O)(c1ccccc1)c1ccccc1)Nn1cnnc1	27	6	4	1	24	34*	49*	5
CNC(=O)C1C(=S)NC(N)=C(C#N)C1c1ccccc1 (centres undefined)	32	7	18	-3	17	47*	23	0
O=C(CCc1ccc(O)c(O)c1)NNC(=S)NCCc1ccccc1	14	-2	32	3	4	68*	30*	-1
COCC(=O)N(Cc1nc2ccccc2c(=O)[nH]1)Cc1cccs1	-28	3	-21	5	14	-2	.	.
O=c1[nH]c2ccccc2c(O)c1O	0	3	15	6	8	46*	5	-3
COc1cc(C2Nc3cccc4cccc(c34)N2)ccc1O	34	-6	.	.	28	46*	15	-1
O=C(Nc1ccccc1C(=O)O)c1ncn[nH]1	25	.	4	4	9	77*	58*	-1
Clc1ccccc1Nc1ncnc2c1nnn2Cc1ccccc1	-6	-1	-4	6	-14	2	.	.
O=C(NNc1nc2cc3c(cc2s1)OCO3)c1ccc(F)cc1	6	1	12	12	-7	42*	6	-2
CN(C(=O)Cn1cc([N+](=O)[O-])ccc1=O)C1CCCCC1	.	1	.	.	.	.	.	.
O=C1N(c2ccccc2)C[C@@H]2C[C@@H](c3cc4ccccc4o3)N3CCC[C@@]123	37	.	10	3	9	-3	.	.
O=[N+]([O-])c1cccc(S(=O)(=O)NCCc2ccccc2)c1	4	-6	.	.	-1	-5	.	.
Oc1ccc(C2=Nn3c(nnc3-c3ccco3)SC2)cc1O	31	10	19	12	3	75*	60*	-1
COc1ccc(C(=O)NNC(=O)Nc2ccc(C)cc2)cc1	0	0	6	-3	3	45*	25	3
Cc1cc(N(C)N)nc(NC(=O)NS(=O)(=O)c2ccccc2Cl)n1	42	-3	.	.	-2	57*	50*	0
Cc1c(C)n(CCc2ccccc2)c2ncnc(NN)c12	16	0	.	.	19	44*	4	2
Cc1ccccc1N1CCN(S(=O)(=O)Cc2ccccc2)CC1	31	.	.	.	0	3	.	.
COC(=O)[C@H](CC(C)C)NC(=O)c1cc2c(cn1)[nH]c1ccccc12	-21	-6	.	.	-12	39*	13	8
O=c1cc(-c2ccc(O)c(O)c2)oc2cc(O)c(C3OC(CO)C(O)C(O)C3O)c(O)c12 (centres undefined)	32	6	36	4	32	68*	34*	2
CC(=O)N1CCN(c2ccc(NCc3ccccc3)cc2)CC1	21	13	6	-1	-6	2	.	.
Cc1cccc(N(C)S(=O)(=O)c2c[nH]c3ccc([N+](=O)[O-])cc23)c1	10	.	.	.	-10	-1	.	.
COc1ccc(CCNCc2cc(C)n(-c3ccc(OC)cc3)c2C)cc1	28	-4	.	.	13	42*	-10	-3
SMILES	PHOSPHO1 block	HDAC3 inh	G6PDH counter	p97 ATPase inh	SUMO HTRF inh	PfM18AAP inh-1	PfM18AAP inh-2	CTSL1 confirm
CCOC(=O)CNC(=O)CSc1nnc(Cn2c(=O)sc3ccccc32)n1C	-10	1	10	-1	6	1	.	.
Cn1c(SCc2nc3ccccc3[nH]2)nnc1-c1cnccn1	-4	0	5	3	22	1	.	.
Cc1ccc(NC(=O)Nn2cnnc2)c(C)c1	36	-1	.	.	18	57*	36*	0
CC(C)NC[C@@H](O)c1ccc(O)c(O)c1	4	4	63*	4	7	61*	56*	-2
C=CCn1c(-c2ccccc2)n[nH]c1=S	10	1	12	2	2	14	.	.
Cc1cc(C)nc(NC(=O)/C=C/c2ccccc2Cl)n1	18	-1	2	1	19	-9	.	.
CC1CCCCC1NC(=O)CN(C)S(=O)(=O)c1ccc2c(c1)CCC(=O)N2 (centres undefined)	58	-1	.	.	8	1	.	.
COc1ccc(N=Cc2sc3ccccc3c2Cl)cc1	27	0	4	3	-9	8	.	.
CN=c1scc(-c2ccc(F)cc2)n1/N=C/c1ccc(O)c(O)c1	-5	.	18	5	4	54*	48*	3
CCOC(=O)N/N=C\c1ccc(OC/C=C/c2ccccc2)cc1	-19	-7	.	.	-2	4	.	.
Cc1noc(C)c1C(=O)Nc1ccccc1N1CCOCC1	.	-2	.	.	.	.	.	.
COc1ccc(NC(=O)CCN2CCN(c3ccccc3F)CC2)c(OC)c1	-13	0	.	.	34	3	.	.
Nc1c(C(=O)c2ccccc2)sc2nsc(SCCN3CCCC3)c12	6	-2	.	3	13	35*	-30	-4
COc1ccccc1NS(=O)(=O)c1cccc(C(=O)N/N=C(\C)c2cccnc2)c1	.	5	.	.	.	.	.	.
COCCOC(=O)c1c(C)n(C)c2ccc(OC(=O)N3CCOCC3)cc12	-2	-2	3	-3	-2	-3	.	.
C/C(=C/c1oc2ccc(O)cc2c1[N+](=O)[O-])N(C)C	20	7	6	12	-4	37*	-23	8
COc1ccc(/[N+]([O-])=C/c2ccoc2)cc1	.	-5	.	.	.	.	.	.
COc1ccc2c(c1OC)C(=O)OC2CC(=O)c1ccc(O)c(O)c1 (centres undefined)	20	4	22	5	-2	43*	19	0
O=C1/C(=C\c2cccc(O)c2O)SC(=S)N1Cc1ccccc1	3	1	.	.	1	58*	20	-3

Assay outcomes as filed in PubChem BioAssay.
